The text below walks through data of PubChem BioAssay (Tox21).

SMILES strings stand for the structures. The source made the active and inactive calls. The call rests on the fitted dose curve.
On the % scale 0 is the no-effect control and ±100 the full control effect.

Sequence of Muscarinic acetylcholine receptor M1 (Homo sapiens) (P11229 whole entry, looked up): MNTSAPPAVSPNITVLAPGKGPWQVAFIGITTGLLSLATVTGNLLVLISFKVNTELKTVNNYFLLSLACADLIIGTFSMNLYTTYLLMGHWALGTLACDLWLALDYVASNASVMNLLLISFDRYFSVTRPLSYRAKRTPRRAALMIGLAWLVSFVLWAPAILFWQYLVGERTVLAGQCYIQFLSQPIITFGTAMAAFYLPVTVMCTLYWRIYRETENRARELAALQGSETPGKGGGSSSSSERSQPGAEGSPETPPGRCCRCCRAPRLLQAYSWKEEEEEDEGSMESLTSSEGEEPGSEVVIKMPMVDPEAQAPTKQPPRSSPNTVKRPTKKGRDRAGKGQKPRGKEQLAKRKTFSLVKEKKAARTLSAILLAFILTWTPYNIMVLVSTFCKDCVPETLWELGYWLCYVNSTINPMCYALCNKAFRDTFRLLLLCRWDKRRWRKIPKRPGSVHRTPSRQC

The assay concerns the target Muscarinic acetylcholine receptor M1 (Homo sapiens) (UniProt P11229). In words: Cholinergic receptor muscarinic 1 (CHRM1) small molecule agonists, cell-based qHTS assay (AID 1963589). Further: nearly all actives have a fitted effect of over 35% in size. The note with it: CHRM1-CHO cells, agonist mode, calcium flux fluorescence; series mostly up to 76.8 µM; activation: at the top concentration. The text has this: National Center for Advancing Translational Sciences [NCATS]
Division of Preclinical Innovation [DPI]
U.S. Environmental Protection Agency [EPA]
National Institutes of Environmental Health Sciences [NIEHS]
National Toxicology Program [NTP]
U.S. Food and Drug Administration [FDA]
The CHRM1 is a muscarinic receptor. This receptor plays a crucial role in learning and memory processes and has long been identified as a promising therapeutic target for the improvement of cognitive decline in Alzheimer's disease (AD). The CHRM1-CHO cell line stably expressing human muscarinic acetylcholine receptor M1 (CHRM1) can be used for screening agonists and antagonists of interactions between CHRM1 and its ligands. The CHRM1-CHO Calcium Flux Assay is a homogeneous fluorescence-based assay for detecting the intracellular calcium level using FDSS kinetic plate reader system.
CHRM1-CHO cells were dispensed at 1000 cells/3uL/well in 1536-well black-clear bottom plates using a Multidrop Dispenser. After the assay plates were incubated at a 37 C/5% CO2 incubator for 18 h, 3 uL of Dye Loading Buffer was transferred to the assay plate by a Flying Reagent Dispenser. The assay plates were incubated at 37 C for 1h. For agonist mode, 23 nL of compounds dissolved in DMSO, positive controls or DMSO only was transferred to the assay plate by a pin tool. […] Each test compound was measured at 15 concentrations in three independent runs.
For `Nc1ncnc2c1ncn2[C@@H]1O[C@H](COP(=O)(O)O)[C@@H](O)[C@H]1O`, the “activation” value was -0.0747% [at 35.3 µM] (inactive).
For the compound `O=C1OC(=O)C2CC=CCC12` (stereo not given), the “activation” value is 1.37% (inactive).
For the compound `O=C1C=CC(=O)O1`, the “activation” value is -0.0875% (inactive).
The same measure, in the same setting: the value for `O=C1NC2NC(=O)NC2N1` (stereo not given) was 1.3% (inactive); that for `CC(CO)c1ccccc1` (stereo not given) was 0.233% (inactive).
Same read-out and setting: then `COC(=O)c1cc(S(N)(=O)=O)ccc1OC`, with 0.0398% [at 35.3 µM] (inactive); and `CC(C)CCO`, with 0.311% (inactive); and `COC(/C=C(\C)CCC=C(C)C)OC`, with -0.503% (inactive).
On to `Nc1c2ccccc2nc2ccccc12`, for which the Potency entry is “inactive”.
Take `CC1=NN(c2ccc(S(=O)(=O)O)cc2)C(=O)C1`: the “activation” value was 0.0585% (inactive).
As to `Nc1ccc2c(S(=O)(=O)O)cccc2c1S(=O)(=O)O`, the “activation” value was 0.0156% [at 35.3 µM] (inactive).
Same read-out and setting: the value for `CCC(C)SSC(C)CC` (stereo not given) was 1.59% (inactive).
The same measure, in the same setting: then `O=Cc1ccc(Cl)c(Cl)c1`, with 1.66% (inactive); and `CC(C)(C)C(=O)C(Oc1ccc(Cl)cc1)n1ccnc1` (stereo not given), with -0.0749% [at 35.3 µM] (inactive).
Consider `CCN(CC)c1ccc2c(C)cc(=O)oc2c1`, for which the Potency entry was “inactive”.
Take `c1ccc(CSCc2ccccc2)cc1`: the “activation” value is -0.438% (inactive).
With `OC1(c2ccc(Cl)cc2)CCNCC1`, the “activation” value is -0.153% [at 35.3 µM] (inactive).
On to `CC/C=C\CCO`, for which the “activation” value is 0.0887% (inactive).
`CCC(C)NC(N)=O` (stereo not given): the “activation” value is -0.0711% (inactive).
For `C=COCCCC`, the “activation” value is -0.132% (inactive).
For the compound `C[C@@H]1CCC[C@H](C)N1`, the “activation” value is -0.249% [at 35.3 µM] (inactive).
On to `C=C(C)C(=O)OCCC[Si](Cl)(Cl)Cl`, for which the “activation” value was -0.0066% (inactive).
Regarding `CC(Cl)COP(=O)(OCC(C)Cl)OCC(C)Cl` (stereo not given), the “activation” value is -0.421% (inactive).
`O=C(O[C@@H]1Cc2c(O)cc(O)cc2O[C@@H]1c1cc(O)c(O)c(O)c1)c1cc(O)c(O)c(O)c1`: the Potency entry was “inactive”.
On to `CCCCC(CC)COCCC#N` (stereo not given), for which the “activation” value is -0.592% (inactive).
Turning to `O=C(O)c1ccccc1S`, the “activation” value was 0.0306% [at 35.3 µM] (inactive).
Take `C[Si](C)=O`: the activation is 0.243% [at 6.97 µM] (inactive).
For `Cc1cc(C)c(N)c(Cl)c1`, the “activation” value was 0.323% (inactive).
Consider `CCOCCOCCOCC`, for which the “activation” value is -0.219% (inactive).
Regarding `CC1(C)CO[C@@H](CC(=O)O)CN1`, the “activation” value is 0.238% [at 35.3 µM] (inactive).
For the compound `CCCCN(CCO)CCO`, the “activation” value was 0.432% (inactive).
Turning to `CN(C(=O)c1c(O)c2ccccc2n(C)c1=O)c1ccccc1`, the “activation” value was -0.0863% [at 35.3 µM] (inactive).
Still for that read-out and setting: then `CCOC(=O)OC(=O)OCC`, with -0.218% (inactive); and `NC(=O)NS(=O)(=O)c1ccc(Cl)cc1`, with -0.319% [at 35.3 µM] (inactive).
Still for that read-out and setting: then `CCC(=O)OC(C)(C)C1CC=C(C)CC1` (stereo not given), with 0.577% (inactive); and `NS(=O)(=O)c1cc2c(cc1Cl)NC(C1CC3C=CC1C3)NS2(=O)=O` (stereo not given), with -0.759% [at 35.3 µM] (inactive); and `Cc1cc(C)cc(N)c1`, with -0.731% (inactive).
For the compound `CC(C)(O)C(=O)O`, the “activation” value is 0.873% (inactive).
For `COCCOCCOCCOCCOCCO`, the “activation” value is -0.154% (inactive).
On to `OCC(O)CN1CCN(c2ccccc2)CC1` (stereo not given), for which the “activation” value was -0.113% [at 35.3 µM] (inactive).
